Experimental data: PubChem BioAssay (EPA / NIEHS)
The source holds several records for some structures; these can differ, active in one and inactive in another. The source made the active and inactive calls. How the source made its calls: active means hit-call score of the fitted dose curve at least 0.9, where 1 is the maximum; inactive means score below 0.9.

Experiment: ATG_BRE_CIS: Attagene CIS-FACTORIAL HepG2 Assay for human Bone Morphogenetic Protein (BMP) Response Element (BRE) (AID 2282933)
Conditions: HepG2 BMP response element reporter, Attagene transcription factor profiling; actives raise or lower the signal
Experimental: ATG_CIS is a cell-based, multiplexed-readout assay that uses HepG2, a human liver cell line, with measurements taken at 24 hours after chemical dosing in a 24-well plate.ATG_BRE_CIS is one of 52 assay component(s) measured or calculated from the ATG_CIS assay. It is designed to make measurements of mRNA induction, a form of inducible reporter, as detected with fluorescence intensity signals by Reverse transcription polymerase chain reaction (RT-PCR) and Capillary electrophoresis technology.Data from the assay component ATG_BRE_CIS was analyzed into 1 assay endpoint. This assay endpoint, ATG_BRE_CIS, was analyzed with bidirectional fitting relative to DMSO as the negative control and baseline of activity. Using a type of inducible reporter, measures of mRNA for gain or loss-of-signal activity can be used to understand the reporter gene at the transcription factor-level as they relate to the gene SMAD1. Furthermore, this assay endpoint can be referred to as a primary readout, because this assay has produced multiple assay endpoints where this one serves a reporter gene function. To generalize the intended target to other relatable targets, this assay endpoint is annotated to the dna binding intended target family, where the subfamily is Smad protein.
Human liver HepG2 cells are transiently transfected with multiple reporter transcription units (MRTUs) in 6-well plates using FuGene 6 reagent (Roche; 3 ml FuGene/1 mg DNA). The MRTU constructs are regulated by a cis-regulating element (promoter). […] A major difference between the CIS and TRANS system is that in CIS activities of endogenous TFs are measured, whereas the TRANS assay evaluates changes in activities of exogenous, chimeric NR-Gal4 proteins. […] At the end of 24 hour incubation, total RNA was isolated using TriZol reagent (Invitrogen). The isolated RNA is then reverse-transcribed using oligo(dT) primer and Mo-MLV reverse transcriptase (Invitrogen) with DNAse I (Ambion) treatment for 30 min. The one-tenth of the produced cDNA was amplified by PCR using Taq DNA polymerase (Invitrogen) and two reporter sequence-specific primers. The PCR products were fluorescently labeled by primer extension with 6-arboxyfluorescein (6-FAM) 5'-labeled reporter sequence-specific primer (2 min at 95 C, 20 s at 68 C and 10 min at 72 C) and these products were digested with 5U of HpaI (New England Biolabs) for 2h at 37 C. The fragments were purified using Qiaquick PCR columns (Qiagen), analyzed on an ABI 3130xL genetic analyzer (Applied Biosystems) with peak positions identified by using a set of X-rhodamine (ROX)-labeled MapMarker1000 molecular weight standards (BioVentures). The raw capillary electrophoresis data was processed using Attagraph software (Attagene).

SMILES	outcome	AC50
CCCCN(CC)c1c([N+](=O)[O-])cc(C(F)(F)F)cc1[N+](=O)[O-]	inactive	–
C#CCC1=C(C)C(OC(=O)C2C(C=C(C)C)C2(C)C)CC1=O (stereo not given)	–	9.01 µM (active)
COP(=O)(OC)SCn1c(=O)oc2cc(Cl)cnc21	inactive	–
COc1cc(OC)nc(Sc2cccc(Cl)c2C(=O)O)n1	inactive	–
CC(C)=CC1C(C(=O)OCN2C(=O)C3=C(CCCC3)C2=O)C1(C)C (stereo not given)	–	50 µM (active)
CCOP(=S)(OCC)Oc1ccc2c(C)c(Cl)c(=O)oc2c1	inactive	–
CC(C1CC1)C(O)(Cn1cncn1)c1ccc(Cl)cc1 (stereo not given)	inactive	–
CC1(C(=O)Nc2ccc(O)c(Cl)c2Cl)CCCCC1	–	39.3 µM (active)
CCCCOC(=O)c1ccccc1C(=O)O	inactive	–
FC(F)C(F)(F)OCC(Cn1cncn1)c1ccc(Cl)cc1Cl (stereo not given)	–	58.4 µM (active)
CCCSP(=O)(OCC)SCCC	inactive	–
CCOP(=S)(OCC)SCCSCC	inactive	–
CC1=NNC(=O)N(/N=C/c2cccnc2)C1	inactive	–
CSc1nc(NC(C)C)nc(NC(C)C)n1	inactive	–
CN(C)NC(=O)CCC(=O)O	inactive	–
CC(Oc1cccc(Cl)c1)C(=O)O (stereo not given)	inactive	–
C#CC(C)(C)NC(=O)c1cc(Cl)cc(Cl)c1	–	22.5 µM (active)
Nc1nc(N)nc(NC2CC2)n1	inactive	–
CCOP(=S)(OCC)OC(Cl)C(Cl)(Cl)Cl (stereo not given)	inactive	–
CCOP(=S)(OCC)Oc1cc(C)nc(C(C)C)n1	inactive	–

SMILES	outcome	AC50
N#CSCSC#N	inactive	–
COP(=O)(NC(C)=O)SC (stereo not given)	inactive	–
CCCCSP(=O)(SCCCC)SCCCC	–	40.1 µM (active)
CCOC(=O)CC(SP(=O)(OC)OC)C(=O)OCC (stereo not given)	inactive	–
CC(COc1ccc(Oc2ccccc2)cc1)Oc1ccccn1 (stereo not given)	inactive	–
CCOP(=O)(SC(C)CC)N1CCSC1=O (stereo not given)	inactive	–
CCc1cnc(C2=NC(C)(C(C)C)C(=O)N2)c(C(=O)O)c1 (stereo not given)	inactive	–
O=[N+]([O-])c1cc(C(F)(F)F)c(Cl)c([N+](=O)[O-])c1Nc1ncc(C(F)(F)F)cc1Cl	inactive	2.63 µM (active)
CCC(CC)Nc1c([N+](=O)[O-])cc(C)c(C)c1[N+](=O)[O-]	inactive	–
C[N+]1(C)CCCCC1	inactive	–
S=C1NCCN1	inactive	–
C[Si](Cn1cncn1)(c1ccc(F)cc1)c1ccc(F)cc1	–	39.1 µM (active)
Cc1nn(-c2cc(NS(C)(=O)=O)c(Cl)cc2Cl)c(=O)n1C(F)F	inactive	–
CSC1=N[C@@](C)(c2ccccc2)C(=O)N1Nc1ccccc1	–	5.2 µM (active)
CC(=NC#N)N(C)Cc1ccc(Cl)nc1	inactive	–
CON=C(C(=O)OC)c1ccccc1CON=C(C)c1cccc(C(F)(F)F)c1	–	25 µM (active)
CN(C)C(=O)Nc1cccc(C(F)(F)F)c1	inactive	–
Cc1cc(C2CC2)nc(Nc2ccccc2)n1	–	33.5 µM (active)
CC(C)[C@H](C(=O)O[C@H](C#N)c1cccc(Oc2ccccc2)c1)c1ccc(Cl)cc1	inactive	–
